In the library only some 2.8% were active in any assay of this set; here they are far more common.
SNCA expr inhib – inhibitors of alpha-synuclein (SNCA) gene expression; HEK-293 SNCA-luciferase knock-in, luminescence, 24 h; Potency, µM (series often up to 57.2 µM), for the others: at the top dose activity change, negative = inhibition, hits mostly inhibitors; actives 0.17% (n = 140,000);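 further: potency means the concentration at half of the fitted maximal effect; plate controls were DMSO cells for no effect and cell-free wells for full effect; nearly all actives have a fitted effect of over 45% in size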
SNCA viab count – reduces viability of HEK-293 SNCA reporter cells. actives 0.12% (n = 150,000). HEK-293-SNCA-luc viability, GF-AFC fluorescence, 24 h. Potency, µM (top dose mostly 57.1 µM), inactives show at the highest dose activity change, negative = cytotoxicity, usual class: cytotoxic;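 further: potency means the concentration at half of the fitted maximal effect; 0% = DMSO-treated cells and -100% = medium-only wells without cells; nearly all actives have a fitted effect of over 30% in size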
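Cytotoxicity counterscreen: after 24 h compound treatment of genome-edited SNCA-luciferase HEK-293 cells, live-cell protease substrate GF-AFC read by fluorescence after 30 min; activity scaled between DMSO (0%) and medium-only (-100%), curves Hill-fitted.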
IP6K1 inhibitor – IP6K1 kinase inhibition; activity change, % (series mostly up to about 58 µM); Q92551; AID 1645851; IP6K1 kinase, ADP-Glo luminescence, 2 h; active compounds read low; actives 0.81% (n = 140,000); in the data active means activity change below about -25%; further: on the % scale 0 is the no-effect control and ±100 the full control effect
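ADP-Glo luminescence measures ADP made by human IP6K1 during a 2 h RT reaction with ATP/IP6 (mix at 1.3 mM/130 uM); top library doses 57.5 and 19.1 uM final.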
KDM5B inhibitor – blocks human KDM5B histone demethylase activity; KDM5B demethylase, FDH-coupled NADH fluorescence (FDH is formaldehyde dehydrogenase); Potency, µM (highest dose often 57.7 µM), hits mostly inhibitors; actives 2.6% (n = 220,000); further: potency means the concentration at half of the fitted maximal effect; 0% is about no effect; nearly all actives have a fitted effect of over 70% in size
Target sequence (Q9UGL1 whole entry, looked up): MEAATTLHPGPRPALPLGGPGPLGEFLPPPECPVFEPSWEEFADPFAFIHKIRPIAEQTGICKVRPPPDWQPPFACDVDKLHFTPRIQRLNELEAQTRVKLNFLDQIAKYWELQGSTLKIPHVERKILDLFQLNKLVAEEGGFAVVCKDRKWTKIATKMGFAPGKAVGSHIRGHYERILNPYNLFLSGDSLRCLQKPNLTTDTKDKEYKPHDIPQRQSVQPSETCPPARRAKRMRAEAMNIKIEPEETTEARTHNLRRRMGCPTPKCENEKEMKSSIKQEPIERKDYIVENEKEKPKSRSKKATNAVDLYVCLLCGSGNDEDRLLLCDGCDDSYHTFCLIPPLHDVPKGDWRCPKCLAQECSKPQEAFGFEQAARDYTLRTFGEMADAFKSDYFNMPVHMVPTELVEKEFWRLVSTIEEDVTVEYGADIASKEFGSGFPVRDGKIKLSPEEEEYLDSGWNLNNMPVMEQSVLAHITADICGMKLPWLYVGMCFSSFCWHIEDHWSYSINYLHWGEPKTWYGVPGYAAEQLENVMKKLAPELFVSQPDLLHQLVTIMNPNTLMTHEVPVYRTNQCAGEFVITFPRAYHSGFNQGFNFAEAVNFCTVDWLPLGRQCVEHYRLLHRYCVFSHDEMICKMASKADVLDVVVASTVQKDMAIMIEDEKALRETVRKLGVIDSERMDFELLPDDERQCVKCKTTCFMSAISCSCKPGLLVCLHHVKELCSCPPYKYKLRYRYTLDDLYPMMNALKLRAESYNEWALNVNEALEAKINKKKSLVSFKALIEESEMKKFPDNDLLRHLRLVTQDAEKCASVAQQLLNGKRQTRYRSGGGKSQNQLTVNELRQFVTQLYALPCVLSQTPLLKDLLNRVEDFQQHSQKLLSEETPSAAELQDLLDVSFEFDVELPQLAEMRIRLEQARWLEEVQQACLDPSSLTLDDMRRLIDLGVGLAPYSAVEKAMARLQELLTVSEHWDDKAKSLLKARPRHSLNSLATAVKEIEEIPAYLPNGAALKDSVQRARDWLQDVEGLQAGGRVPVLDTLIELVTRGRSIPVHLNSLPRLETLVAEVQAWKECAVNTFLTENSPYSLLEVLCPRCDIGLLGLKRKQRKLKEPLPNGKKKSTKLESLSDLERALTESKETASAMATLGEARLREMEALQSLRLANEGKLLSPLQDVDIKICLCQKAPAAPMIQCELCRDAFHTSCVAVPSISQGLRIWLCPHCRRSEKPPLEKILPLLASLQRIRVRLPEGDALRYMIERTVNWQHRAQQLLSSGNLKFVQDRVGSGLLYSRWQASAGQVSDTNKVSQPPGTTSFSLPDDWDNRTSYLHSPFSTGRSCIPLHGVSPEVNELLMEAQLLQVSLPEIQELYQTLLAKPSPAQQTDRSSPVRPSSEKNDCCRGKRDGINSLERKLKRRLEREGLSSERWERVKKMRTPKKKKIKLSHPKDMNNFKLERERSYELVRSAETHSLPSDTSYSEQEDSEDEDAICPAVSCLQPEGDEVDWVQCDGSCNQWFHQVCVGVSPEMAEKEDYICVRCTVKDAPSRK
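qHTS format, multiple compound concentrations. Buffer 50 mM HEPES pH 7.5/0.01% Tween-20; 200 nM KDM5BΔAP final; 10 min compound preincubation; substrate-mix levels 12.5 µM peptide, 25 µM α-KG, 0.25 mM NAD⁺; 30 min RT; ΔRFU.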
Active calls of the source: *; i = inactive; ? = inconclusive; / = not tested or not shown; ! = not active in a repeat; [ ] = remark or other dose. Unless noted, the call rests on the fitted dose curve; in most records, active means well fitted curve in the direction sought with a large enough effect; inconclusive means small, poorly fitted or top-dose-only effect, or another doubt; inactive means no such curve, though single readings can be large; an effect the other way counts as inactive or inconclusive.

SMILES	SNCA expr inhib	SNCA viab count	IP6K1 inhibitor	KDM5B inhibitor
Cc1ccsc1-c1[nH]nc2ncc(-c3ccc(F)cc3)nc12	14.7%[87.6 µM]	12.6%[87.6 µM]	12.5	i
CCNc1ncnc2c1CN(C1CCNCC1)C(=O)CN2C	-17.6%	9.5%	-2.2	56.2µM*
CNC(=O)C1CC(=O)N(c2ccc(OCC(=O)Nc3ccc(F)cc3)cc2)C1 (configuration not stated)	/	/	/	i
COc1ccc(-c2ccnc(-c3nnc(C)n3C(C)C)c2)cc1OC	-1.1%[87.6 µM]	2.5%[87.6 µM]	-7.3	35.5µM*
O=C(Nc1ccc(F)cc1)C1CN(C2CCCC2)C(=O)N1 (configuration not stated)	1.8%[87.6 µM]	-0.2%[12.5 µM]	-8.0	/
OCC1CN(c2ncccn2)CC12CCN(Cc1c[nH]c3ccccc13)CC2 (configuration not stated)	12.8%	1.7%	18.3	?
O=C(Nc1ccc(Cl)cc1)c1nc2c(o1)CCN(Cc1ccc(F)cc1F)CC2	?	?	11.1	28.2µM*
CCOC(=O)c1c(C)[nH]c(C)c1S(=O)(=O)NCC(=O)Nc1cc(Cl)ccc1OC	13.3%	-3.3%	-1.3	i
O=c1cc(-c2ccc(Cl)cc2)sc2nnc(-c3ccccc3F)n12	/	/	/	i
COc1cccc(-c2nc(-c3c(C)noc3C)cc3cc(C)oc23)c1	29.5%[87.6 µM]	2.8%[87.6 µM]	15.4	35.5µM*
Cn1ncc(N2CCC(C(=O)N3CCCCC3)C2)cc1=O (configuration not stated)	-9.2%	0.9%	5.2	i
CN1CCC(NC(=O)C2(C)CCc3cnc(N4CCOCC4)nc32)CC1 (configuration not stated)	?	13.0%[87.6 µM]	9.0	35.5µM*
O=C1N(C2CCOCC2)CCCC12CCN(c1ccc(Cl)cn1)C2 (configuration not stated)	2.8%	-4.5%	2.9	28.2µM*
COC(=O)CNC(=O)c1cc(-c2cccnc2)c2nncn2n1	15.2%	1.4%	18.5	100µM*
COC(=O)c1ccc(CNC(=O)Cc2ccc(C)cc2)cc1	/	/	/	i
CCc1ccc(CNC(=O)c2cc3ccccn3n2)cc1	138.9%	12.2%	3.0	?
Cc1ncc(C(=O)NCc2ccc3[nH]c(-c4ccccc4F)c(C)c3c2)c(C)n1	3.8%	-11.8%	-4.1	20µM*
COc1cc(F)ccc1-c1ccnc2nc(CCc3ccccc3)nn12	-20.8%	0.5%	3.2	25.1µM*
COCCn1cnc2ccc(-c3ccccc3)nc2c1=O	35.5%[87.6 µM]	7.9%[87.6 µM]	-6.1	35.5µM*
CC(C)N1C[C@H](O)C[C@H]1c1nnc2n1CCN(C(=O)c1ccsc1)C2	25.1µM*	0.3%[12.5 µM]	-0.2	?
O=C(Nc1ccccc1)c1ccc2c(c1)n(Cc1cccc(F)c1)c(=O)c1ccnn12	47.3%	-6.8%	-13.2	?
O=C(NCc1csc(-c2cnccn2)n1)C1NCCc2[nH]cnc21 (configuration not stated)	10.0%	0.1%	18.1	25.1µM*
Cc1ccccc1CNC(=O)CCc1ccnc(N2CCOCC2)c1	2.5%	12.9%	-8.0	22.4µM*
Cc1ccc(CC(=O)N2CCCN(c3cc(-c4ccccc4)[nH]n3)CC2)cc1	?	-14.6%	-7.5	28.2µM*
COc1ccc(-c2cc(C(F)(F)F)n3nc(C(=O)OC(C)C)cc3n2)cc1	-3.5%	-10.2%	-14.5	i
SMILES	SNCA expr inhib	SNCA viab count	IP6K1 inhibitor	KDM5B inhibitor
O=C(NCc1nnc2ccc(-c3ccccc3)nn12)c1cccc(Br)c1	-21.9%	-26.2%	15.2	22.4µM*
O=C(O)C1(Oc2ccc3ncccc3c2)CCN(Cc2ccncc2)CC1	5.4%	3.6%	7.1	15.8µM*
Cc1noc([C@@H]2CN(Cc3ccncc3)C[C@H]2CO)n1	-0.8%	2.7%	-12.5	28.2µM*
O=C(O)c1ccc(-c2nc3ncccc3[nH]2)cc1	-10.2%[87.6 µM]	13.1%[87.6 µM]	6.8	28.2µM*!
CN1CCN(C(=O)CC[C@H]2CNC(=O)[C@@H]3[C@@H](CCN3Cc3ncc[nH]3)N2C)CC1	3.7%[87.6 µM]	4.7%[87.6 µM]	7.1	i
CC1(COCC2CC2)COc2ccc(C(=O)N3CCOCC3c3cccc(F)c3)cc2N1 (configuration not stated)	-26.1%[87.6 µM]	0.8%[87.6 µM]	13.6	35.5µM*
CC(=O)N1CCC(C(=O)NCc2nnc3ccc(-c4ccc(C)cc4)nn23)CC1	-0.6%	5.3%	-16.1	31.6µM*
CCCC(=O)N(C)CCCc1ccccc1	/	/	/	i
CCCn1cc2c3c(cccc31)CN(C(=O)Cc1ccc(OC)cc1)CC2	-28.1%	-13.4%	9.7	?
CCOC(=O)c1cccc(NC(=O)N2CC[C@@H](CC(=O)Nc3ccccc3)[C@@H](CC)C2)c1	3.2%	-6.2%	7.6	i
O=C(NCc1cccc(F)c1)c1ccc2c(c1)CC(=O)N2Cc1ccccc1	12.6µM*	-2.2%	-3.5	i
O=C(Nc1cccc(O)c1)c1cc(-c2ccncc2)nc2ccccc12	/	/	/	i
Cn1nc(C2CCNCC2)c2c(C(=O)NC3CC3)cc(C3CC3)nc21	?	-7.1%	4.3	89.1µM*
O=C(NOCC(O)CO)c1ccc(F)c(F)c1Nc1ccc(I)cc1F (configuration not stated)	/	-2.0%	-4.7	/
C#CCN(C)C[C@@H]1C=C(C)[C@H](Cc2nnc(-c3ccccc3F)o2)C[C@H]1C(C)C	-37.5%[87.6 µM]	-26.2%[87.6 µM]	0.6	35.5µM*
Cc1ccc2nc(C3CCCN(Cc4ccccc4)C3)[nH]c(=O)c2c1 (configuration not stated)	-5.5%[87.6 µM]	-4.1%[87.6 µM]	2.6	i
CCOC(=O)c1ccc(N2C(=O)c3n[nH]c(-c4ccco4)c3C2c2ccc(OCC)cc2)cc1 (configuration not stated)	20µM*	?	24.5	?
c1ccc(CCc2nc3nccc(-c4cccnc4)n3n2)cc1	13.1%	-0.3%	-8.4	i
COCCn1cnc2ccc(N3CCCC3)nc2c1=O	-20.2%[87.6 µM]	5.2%[87.6 µM]	6.6	31.6µM*
CCOc1ccccc1CN1CCC2(CCN([S+](=O)([O-])c3cccc(C(F)(F)F)c3)CC2)Oc2ccccc21	-13.3%	3.6%	0.4	12.6µM*
Cc1c(NC(=O)c2ccc([N+](=O)[O-])o2)cccc1-c1nc2ccccc2o1	/	/	/	i
Cc1ccc(C(O)Cn2ccn3nc(-c4ccc(F)cc4)cc3c2=O)cc1C (configuration not stated)	-7.7%	-3.5%	-1.4	i
O=C(NCCc1csc(-c2cnccn2)n1)C1CC2(CCNCC2)CN1 (configuration not stated)	?	-3.3%	16.8	28.2µM*
Cc1noc(C)c1-c1cc2cc(CO)oc2c(-c2ccccc2)n1	35.1%[87.6 µM]	11.6%[87.6 µM]	-22.5	?
COCCN(C)C(=O)C1(C)CN(Cc2ccccc2)Cc2ccc(NCC(C)C)nc21 (configuration not stated)	?	?	28.4	31.6µM*
Cc1ccc(-c2nc(C)c(CCNC(=O)C(=O)Nc3ccc(C)c(Cl)c3)s2)cc1	8.1%	-1.9%	16.2	i
OCC1CN(c2ncccn2)CC12CCN(Cc1cccc3[nH]ccc13)CC2 (configuration not stated)	37.4%	-1.0%	0.8	31.6µM*
